# In PubChem BioAssay (NCI):
# Compounds without any hit were thinned out: in the full panel of roughly 79,000, 15% have a hit. Calls of active or inactive are those of the source. Cut-off read from the data, not from the text of the source: active = growth inhibition above about 70%; inactive = the rest.
# Columns and labels:
# [1] = NCI Yeast Anticancer Drug Screen. Data for the rad50 strain (AID 155);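 note: 0% = growth of vehicle-only cultures of the same strain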; settings: S. cerevisiae rad50 strain growth inhibition; at 50.0 µM; stronger effect = higher value
# Summary of the method: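 Readout: growth inhibition relative to vehicle-treated cultures. Compound exposure was carried out in a genetically defined yeast strain deficient in DNA damage repair.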
# [2] = NCI Yeast Anticancer Drug Screen. Data for the mec2-1 strain (AID 157); settings: S. cerevisiae mec2-1 strain, at 50.0 µM, stronger effect = higher value
# Summary of the method: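 Each compound was tested on mec2-1 yeast, a strain altered in DNA damage repair or cell cycle control. Growth inhibition is reported relative to vehicle.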
# [3] = NCI Yeast Anticancer Drug Screen. Data for the sgs1 mgt1 strain (AID 161);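 note: 0% = growth of cultures given vehicle only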; settings: S. cerevisiae sgs1 mgt1 strain, at 50.0 µM, stronger effect = higher value
# Summary of the method: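 Read-out: growth inhibition vs vehicle controls. Cells: mutant yeast strain deficient in DNA damage repair.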
# [4] = NCI Yeast Anticancer Drug Screen. Data for the cln2 rad14 strain (AID 165);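 note: 0% = growth equal to vehicle treated cultures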; settings: S. cerevisiae cln2 rad14 strain, at 50.0 µM, stronger effect = higher value
# Summary of the method: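 Test compounds were added to cln2 rad14 yeast cultures; inhibition of growth was then determined by comparison with vehicle treatment.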
# [5] = NCI Yeast Anticancer Drug Screen. Data for the bub3 strain (AID 167); settings: S. cerevisiae bub3 mutant strain, at 50.0 µM, stronger effect = higher value
# Summary of the method: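 Readout: yeast growth inhibition, expressed relative to vehicle-only wells. The test organism is a mutant strain from a panel with lesions in DNA repair or checkpoint genes.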
# [6] = NCI Yeast Anticancer Drug Screen. Data for the mlh1 rad18 strain (AID 175); settings: S. cerevisiae mlh1 rad18 strain growth inhibition; at 50.0 µM; stronger effect = higher value
# Summary of the method: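 Inhibition values reflect reduced growth of mutant yeast versus vehicle-treated controls following compound exposure; the mutations affect DNA damage repair.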
SMILES,growth inhibition [1],growth inhibition [2],growth inhibition [3],growth inhibition [4],growth inhibition [5],growth inhibition [6]
Cc1cc2c(C(C)C)c(O)c(O)c(C=NCc3ccc(Br)cc3)c2c(O)c1-c1c(C)cc2c(C(C)C)c(O)c(O)c(C=NCc3ccc(Br)cc3)c2c1O,-5.6% (inactive),1.6% (inactive),26.6% (inactive),-22.1% (inactive),-9.15% (inactive),27.8% (inactive)
[O-]c1on[n+](-c2ccccc2)c1CN1CCOCC1,-8.2% (inactive),-8.35% (inactive),-9.9% (inactive),-45% (inactive),8.1% (inactive),-3.05% (inactive)
Cc1cc(=O)oc2c(-c3ccccc3)nnc(Cl)c12,21.4% (inactive),15% (inactive),16.2% (inactive),13.9% (inactive),18.1% (inactive),40.5% (inactive)
CCCCCNC(=O)c1ccc([N+](=O)[O-])cc1,7.35% (inactive),-1.75% (inactive),3.75% (inactive),4.85% (inactive),-1% (inactive),13.9% (inactive)
COc1ccc(-c2cc(-c3ccccc3)nc(-c3cccc([N+](=O)[O-])c3)c2)cc1,-1.6% (inactive),-4.4% (inactive),11.4% (inactive),-3.75% (inactive),21.2% (inactive),18.4% (inactive)
CCOC(=O)c1cc2c(oc1=O)-c1cc(C)ccc1OC2C (configuration not stated),-9.45% (inactive),-14.8% (inactive),8.75% (inactive),-40.6% (inactive),-38.4% (inactive),11.1% (inactive)
Nc1cccc2sccc12,4.25% (inactive),5.15% (inactive),-3.85% (inactive),-4.1% (inactive),11.9% (inactive),-3.35% (inactive)
C=CCNC(=S)Nc1cccc(OC(=O)NC2CCCCC2)c1,-0.15% (inactive),2.05% (inactive),3.75% (inactive),-19.6% (inactive),14.3% (inactive),-4.7% (inactive)
Cc1cc(C)c(SSc2c(C)cc(C)cc2C)c(C)c1,-7.8% (inactive),-8.65% (inactive),-3.9% (inactive),-15.6% (inactive),7.6% (inactive),-1.6% (inactive)
O=S(=O)(O)C(Cc1nc2ccccc2[nH]1)S(=O)(=O)OCCC1S(=O)(=O)OCCOS1(=O)=O (configuration not stated),0% (inactive),-0.4% (inactive),29.5% (inactive),-18.9% (inactive),13.1% (inactive),-24.9% (inactive)
COC(=O)C1=C(c2ccccc2)c2ccc3ccccc3c2C1c1ccccc1 (configuration not stated),40.1% (inactive),-8.25% (inactive),22.9% (inactive),12.4% (inactive),6.15% (inactive),25.2% (inactive)
Nc1cccc([N+](=O)[O-])c1O,4.75% (inactive),2.45% (inactive),12.7% (inactive),9.75% (inactive),5.4% (inactive),12.4% (inactive)
c1ccc(-c2csc3[n+]2CCN3)cc1,18.6% (inactive),13.9% (inactive),12.8% (inactive),5.3% (inactive),2.8% (inactive),14.2% (inactive)
CC(=O)Nc1ccc(/C=N\N=C\c2ccc(NC(C)=O)cc2)cc1,1.95% (inactive),13.7% (inactive),28.4% (inactive),-4.6% (inactive),29.9% (inactive),28.6% (inactive)
CCC(C)C(=O)OC1C(=O)OC2CC3C(C)=CC(=O)C(O)C3(C)C3C4(O)OCC23C1C(C)C4O (configuration not stated),90.3% (active),93% (active),90% (active),91.3% (active),90.6% (active),92.1% (active)
O=C(O)c1cc(-c2ccc(-c3ccccc3)cc2)nc2cc3ccccc3cc12,-15.7% (inactive),-3.9% (inactive),-2.15% (inactive),-20.6% (inactive),-54.9% (inactive),22% (inactive)
CCOc1ccccc1NC(=O)C1=C(C)NC(C)=C(C(=O)Nc2ccccc2OCC)C1c1ccc2c(c1)OCO2,9.5% (inactive),44.5% (inactive),41.3% (inactive),23.2% (inactive),43.1% (inactive),39.9% (inactive)
CC(C)/C=N\N1C(N)=C(C#N)C(C#N)(C#N)C1C(C)C (configuration not stated),-0.65% (inactive),10.5% (inactive),-35.3% (inactive),-19.4% (inactive),-12.2% (inactive),-41.3% (inactive)
CNC(=O)Nc1ccnc(=O)[nH]1,-10.6% (inactive),-1.85% (inactive),-6.15% (inactive),-28.3% (inactive),-9.55% (inactive),-8.8% (inactive)

SMILES,growth inhibition [1],growth inhibition [2],growth inhibition [3],growth inhibition [4],growth inhibition [5],growth inhibition [6]
CCOC(=O)C1=C(C)Oc2cc3c(cc2C1c1ccc(OC)cc1)OCO3 (configuration not stated),3.9% (inactive),5.8% (inactive),23.5% (inactive),-39.8% (inactive),31.4% (inactive),6.65% (inactive)
O=C1c2ccccc2C(=O)N1CN1CCC(CCCC2CCN(CN3C(=O)c4ccccc4C3=O)CC2)CC1,-58.5% (inactive),-34.2% (inactive),-36.3% (inactive),-11.1% (inactive),-48.1% (inactive),-44.8% (inactive)
COc1ccc2c(c1)C1Oc3ccccc3CC1(O)CO2 (configuration not stated),14.4% (inactive),6.75% (inactive),21.3% (inactive),26.5% (inactive),-6.3% (inactive),51.5% (inactive)
O=C(NCC(C(=O)OCc1ccccc1)C(=O)OCc1ccccc1)OCc1ccccc1,-8.9% (inactive),-13.8% (inactive),1.55% (inactive),-14.1% (inactive),-24.4% (inactive),-12.3% (inactive)
CC(SSc1ccc(C(C)(C)C)cc1)c1ccccc1 (configuration not stated),9.25% (inactive),-14.2% (inactive),-11.1% (inactive),-35.4% (inactive),10.2% (inactive),-1.4% (inactive)
Cc1cc(C)c(C(C=O)c2ccccc2)c(C)c1 (configuration not stated),18.6% (inactive),2.85% (inactive),10.3% (inactive),17.9% (inactive),6.25% (inactive),4.45% (inactive)
COc1c(Br)cc(Br)cc1Br,-1.45% (inactive),-5.7% (inactive),14.2% (inactive),-47.1% (inactive),-10.8% (inactive),6.05% (inactive)
CCCC1CCN(c2ccc([N+](=O)[O-])cc2[N+](=O)[O-])CC1,1.75% (inactive),-4.75% (inactive),9.65% (inactive),-19.2% (inactive),38.2% (inactive),-1.15% (inactive)
C=CCCCCCCCCC(=O)NCc1ccncc1,56.2% (inactive),29.2% (inactive),59.5% (inactive),50.4% (inactive),41.7% (inactive),86.7% (active)
CCC(C(O)c1ccc(Cl)cc1)[N+](=O)[O-] (configuration not stated),29.9% (inactive),21.7% (inactive),35.9% (inactive),3.05% (inactive),4.65% (inactive),43.7% (inactive)
CCc1ccc(NC(=O)Nc2ccc(Cl)cc2)cc1,-3.2% (inactive),7.75% (inactive),-8.65% (inactive),-16.9% (inactive),-0.8% (inactive),-12.6% (inactive)
O=C(Nc1ccccc1C/C(=N/O)c1ccc2c(c1)OCO2)c1ccccc1,51.5% (inactive),0.4% (inactive),54.1% (inactive),-32% (inactive),3.55% (inactive),23.4% (inactive)
CCOC(=O)C(C)c1nc2cc(F)c(F)cc2[nH]c1=O (configuration not stated),-5.45% (inactive),26.5% (inactive),9% (inactive),2.6% (inactive),4.1% (inactive),-19.4% (inactive)
CN(C(=O)c1ccc(C(=N)N)cc1)c1ccccc1,-8.3% (inactive),-7.3% (inactive),-5.1% (inactive),-12.8% (inactive),-0.05% (inactive),-8.95% (inactive)
CC(C)/C=C1\CCC(CN(C)C)C1=O (configuration not stated),30.4% (inactive),56.1% (inactive),68.8% (inactive),31.4% (inactive),75% (active),85.8% (active)
CC(O)COC(C)c1ccccc1 (configuration not stated),9.05% (inactive),0.3% (inactive),-0.7% (inactive),5.35% (inactive),-6.45% (inactive),2.1% (inactive)
CC(=O)Nc1cc2cc(NS(=O)(=O)c3ccc(Cl)c(Cl)c3)ccc2oc1=O,8.35% (inactive),-1.55% (inactive),0.35% (inactive),19.9% (inactive),-4% (inactive),10.4% (inactive)
O=S(=O)(c1ccccc1)C1CCCC1,-12.2% (inactive),8.9% (inactive),-1.85% (inactive),-11.8% (inactive),-6.7% (inactive),-2.9% (inactive)
